For 39 compounds, Percent Effect results are on record in ChEMBL document CHEMBL3988442, “University of Dundee, Small-Polar-MMV Screening Library” (2021).

This assay deals with Sialic acid-binding Ig-like lectin 9 (Homo sapiens) (UniProt Q9Y336). In words: Hs-Siglec9 ALPHAscreen SOP 20170721. More on the design: scale not given: direction of the effect not stated beside the values. As to conditions: 10 µM. For orientation: In Alpha technology, singlet oxygen from a donor bead excites a nearby acceptor bead.
Chain of Sialic acid-binding Ig-like lectin 9 (Homo sapiens) (Q9Y336 whole entry): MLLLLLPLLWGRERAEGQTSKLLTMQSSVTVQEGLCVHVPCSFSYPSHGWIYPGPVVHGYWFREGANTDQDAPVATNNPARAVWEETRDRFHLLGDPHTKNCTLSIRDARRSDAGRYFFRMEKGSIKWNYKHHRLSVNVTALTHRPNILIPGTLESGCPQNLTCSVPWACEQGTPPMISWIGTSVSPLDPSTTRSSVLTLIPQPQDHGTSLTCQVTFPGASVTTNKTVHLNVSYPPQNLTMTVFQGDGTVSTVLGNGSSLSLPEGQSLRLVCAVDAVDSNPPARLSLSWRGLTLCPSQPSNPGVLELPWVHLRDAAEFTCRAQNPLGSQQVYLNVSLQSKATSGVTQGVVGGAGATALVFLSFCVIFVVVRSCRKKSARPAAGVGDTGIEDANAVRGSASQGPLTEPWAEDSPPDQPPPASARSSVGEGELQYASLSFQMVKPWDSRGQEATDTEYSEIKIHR
As for `CNC(=O)C1CCN(C(=O)c2ccn(-c3ccc(F)cc3)n2)CC1`, the Percent Effect was 1.5%. Regarding `COc1cccc([C@@H]2CN(C(=O)c3ccc(C)cc3O)C[C@H]2C(=O)O)c1`, the Percent Effect was found to be 25.8%. For the compound `O=C(Cc1cccc(F)c1)NCCNCc1ccco1`, the Percent Effect was -0.647%. The same measure for `Cc1ncsc1C(=O)NC1CCN(CC(=O)NCc2ccccc2)CC1`: 1.72%; for `CCN1CC(C(=O)N(C)Cc2ccon2)CC1=O` (centres undefined): -7.7%; for `COCc1c(C(=O)O)nnn1Cc1cccc(C(F)(F)F)c1`: 0.663%. For the compound `O=C(NCC(O)c1cccc(F)c1)c1cccnc1O` (centres undefined), the Percent Effect was determined as 7.14%. As to `Cc1nc(CN2CCOC(Cn3cncn3)C2)nc2ccccc12` (centres undefined), the Percent Effect was 0.385%.

`CCc1nnc2n1CCN(C(=O)CN(C)Cc1ccccc1)C2`: the Percent Effect turned out to be 7.43%. As to `CCn1nc(C)c(CNC(=O)c2cn(CCC3CCCCN3)nn2)c1C` (centres undefined), the Percent Effect stood at 4.73%. For `CCS(=O)(=O)Nc1ccc(C(=O)NCCCN2CCCC2)cc1`, the Percent Effect is -3.93%. For `COc1cccc(CN(C)C(=O)CSc2ccc3c(c2)OCCO3)c1`, the Percent Effect turned out to be 0.77%. In the case of `CC(C)c1cnc(CNc2c(F)cccc2-n2cccn2)o1`, the Percent Effect is 6.14%. Take `O=S(=O)(Cc1ccccc1F)NCCCN1CCCCC1`: the Percent Effect came out at 18.2%. Take `CN(C)S(=O)(=O)N1CC[C@@H]2CN(Cc3cnn(C)c3)C[C@@H]2C1`: the Percent Effect is -2.67%. `CN(C(=O)Cc1ccc2c(c1)OCCO2)C1CCCC1`: the Percent Effect was -8.7%. Regarding `C1CC(NCc2nc(C3CC3)no2)CN(Cc2noc(C3CC3)n2)C1` (centres undefined), the Percent Effect was -3.6%.

As to `COCCN1C[C@@H]2CCCO[C@@H]2[C@H](NC(=O)c2cnccn2)C1`, the Percent Effect worked out at 1.69%. Turning to `Cc1nc2cc(C(=O)N3CCCC(n4cncn4)C3)ccc2n1C` (centres undefined), the Percent Effect was determined as 11.4%. Under `Cc1ccc(CN2CC(C(=O)N3CCCC3)C3(CCOCC3)C2)s1` (centres undefined) stands 0.63%; under `Cc1cc(C2CCCN(C(=O)c3cnn(C)c3)C2)ccn1` (centres undefined), 0.0727%. In the case of `COC(=O)N1CCCN(C(=O)NCc2ccc(Cl)s2)CC1`, the Percent Effect was -2.7%. Consider `NC(=O)CN1CCCN(C(=O)c2ccn(-c3ccccc3)n2)CC1`, for which the Percent Effect was 12.3%. Under `CCc1nnc(CN2CCN(C(=O)c3cc4ccccc4[nH]3)CC2)o1` stands 2.32%. With `Cn1ncc2c(=O)[nH]c(CN3CCC(Cc4ccccc4)CC3)nc21`, the Percent Effect came to 0.445%. Take `COCCN1C(=O)CO[C@H]2CN(Cc3c[nH]nc3-c3ccccc3)C[C@@H]21`: the Percent Effect stood at 9.93%. `CC(C(N)=O)S(=O)(=O)Cc1cc(Cl)c2c(c1)OCO2` (centres undefined): the Percent Effect is -10.6%.

Consider `COc1ccc2cc(C(=O)N3CCCCC3CC(N)=O)[nH]c2c1` (centres undefined), for which the Percent Effect is 13.8%. For the compound `CC(C)c1nccn1C1CCCN(C(=O)c2cnc[nH]2)C1` (centres undefined), the Percent Effect was found to be 16.2%.

For the compound `COc1ccc(C(=O)N2CCC(Nc3ccc(C)nn3)CC2)c(F)c1`, the Percent Effect was -1.89%. For `O=C(c1cnco1)N1C[C@@H]2CC[C@H](Oc3ccccc3F)[C@@H]2C1`, the Percent Effect is -7.43%. For the compound `CN(C)C(=O)Cc1nc(CN2CCOC(Cn3cccn3)C2)cs1` (centres undefined), the Percent Effect was -0.357%.

Turning to `Cc1ccoc1-c1nnc(CNCCn2cccn2)o1`, the Percent Effect is -12.1%. Take `O=C(NCc1cnc2n1CCN(Cc1ccsc1)CC2)C1CCC1`: the Percent Effect worked out at 4.49%. Under `Cc1ccc(C2CCCCCN2Cc2cn(C)nc2C)s1` (centres undefined) stands -1.66%. For `Cc1cccc(COC[C@H]2CC[C@H]3[C@H](CCN3C(=O)CC3CC3)O2)n1`, the Percent Effect was -1.34%.

`CC(Cn1cccn1)NC(=O)N(C)Cc1ccc(Cl)s1` (centres undefined): the Percent Effect is 9.63%. For the compound `Fc1ccc(-c2nnc(CN3CCOC(Cn4cncn4)C3)o2)cc1` (centres undefined), the Percent Effect was -4.51%. With `CCc1noc(C2CCCCN2C(=O)c2nnc3ccccc3n2)n1` (centres undefined), the Percent Effect was -0.0891%.
